Here are results for 32 compounds from the supplement of paper PMC3342239.

Structures can show the parent of a compound that is named as a salt.

This assay deals with Saccharomyces cerevisiae. Briefly: fraction of cells in G1 phase (DNA content, flow cytometry); higher = more cells with unreplicated DNA (G1 delay). As to conditions: temperature: 30 C; YPD; JTY2953 pdr5 snq2 (sensitized); drug added to: cultures diluted from stationary phase; 6-7 h. The method in brief:
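S. cerevisiae in YPD at 30°C was dosed with library drugs, using a final 20 µg/ml for sensitized JTY2953 diluted 1∶200 from overnight and fixed at 6–7 h, or dosing dividing JTY2953 (fixed at 6 h) and BY4741 (fixed at 4.33 h). Ethanol-fixed, SYTOX Green-stained cells were read by flow cytometry (10,000 events). The G1 fraction is taken as the Dean-Jett-Fox G1 peak area divided by the G1 and G2/M areas combined.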
A general note: A flow cytometer gives signals particle by particle.
As for `C[C@H]1c2cccc(O)c2C(O)=C2C(=O)[C@]3(O)C(O)=C(C(N)=O)C(=O)[C@@H](N(C)C)[C@@H]3[C@@H](O)[C@@H]21` [Doxycycline HCl] (44.9999 µM), the “fraction of cells in G1 phase” value came out at 0.53.
The figure for `NCCC(O)(P(=O)(O)O)P(=O)(O)O` [Pamidronic acid] (85.0806 µM) is 0.476; for `CC(=O)[C@@]1(O)CC[C@H]2[C@@H]3CCC4=CC(=O)CC[C@]4(C)[C@H]3CC[C@@]21C` [17- hydroxyprogesterone] (60.5196 µM) it is 0.515; for `Cc1cnc(C(=O)O)c[n+]1[O-]` [Acipimox] (129.764 µM) it is 0.493.
The figure for `C/C=C/c1ccc(OC)cc1` [Anethole, trans-] (134.947 µM) is 0.525; for `COc1ccccc1Oc1c(NS(=O)(=O)c2ccc(C(C)(C)C)cc2)nc(-c2ncccn2)nc1OCCO` [Bosentan] (36.2564 µM) it is 0.497; for `CC(C)Cc1ccc(C(C)C(=O)O)cc1` (configuration not stated) [Ibuprofen] (96.9522 µM) it is 0.575.
The figure for `NCCCC[C@H](N[C@@H](CCc1ccccc1)C(=O)O)C(=O)N1CCC[C@H]1C(=O)O` [Lisinopril] (49.322 µM) is 0.502.
Consider `CC#CCC(C)[C@H](O)/C=C/[C@@H]1[C@H]2C/C(=C/CCCC(=O)O)C[C@H]2C[C@H]1O` (some centres not stated) [Iloprost] (55.4788 µM), for which the “fraction of cells in G1 phase” value was 0.481.
For the compound `C[N+](C)(C)[C@@H](Cc1c[nH]c(=S)[nH]1)C(=O)[O-]` [Ergothioneine] (87.2209 µM), the “fraction of cells in G1 phase” value is 0.464.
The figure for `O=C(c1ccc(F)cc1)C1CCN(CCn2c(=O)[nH]c3ccccc3c2=O)CC1` [Ketanserin tartrate] (50.5769 µM) is 0.475.
Take `Clc1cccc(Cl)c1NC1=NCCN1` [Clonidine HCl] (75.0469 µM): the “fraction of cells in G1 phase” value is 0.504.
`NC(=O)N1c2ccccc2CC(=O)c2ccccc21` [Oxcarbazepine] (79.2785 µM): the “fraction of cells in G1 phase” value came to 0.503.
The figure for `CC(N)C12CC3CC(CC(C3)C1)C2` (configuration not stated) [Rimantadine HCl] (111.54 µM) is 0.484; for `Cc1c(-c2cnccn2)ssc1=S` [Oltipraz] (88.3617 µM) it is 0.503; for `CC[C@@H]1C(=O)OC[C@@H]1Cc1cncn1C` [Pilocarpine HCl] (96.0327 µM) it is 0.526.
As to `Nc1nc(=O)n([C@@H]2CS[C@H](CO)O2)cc1F` [Emtricitabine] (80.8899 µM), the “fraction of cells in G1 phase” value came to 0.481.
The figure for `CC[C@@]1(O)C(=O)OCc2c1cc1n(c2=O)Cc2cc3c(CN(C)C)c(O)ccc3nc2-1` [Topotecan] (47.4544 µM) is 0.481; for `CC(C)(C)[C@]1(O)CCN2C[C@H]3c4ccccc4CCc4cccc(c43)[C@@H]2C1` [Butaclamol (+)] (55.3201 µM) it is 0.535.
The figure for `O=C(O)Cc1ccccc1Nc1c(Cl)cccc1Cl` [Diclofenac, Na] (67.5321 µM) is 0.473.
For `C[C@@](Cc1ccc(O)c(O)c1)(NN)C(=O)O` [Carbidopa] (88.404 µM), the “fraction of cells in G1 phase” value worked out at 0.482.
The figure for `COc1ccc2[nH]c([S+]([O-])Cc3ncc(C)c(OC)c3C)nc2n1` (configuration not stated) [Tenatoprazole] (57.7349 µM) is 0.486.
The figure for `Cc1c(C)c2c(c(C)c1O)CCC(C)(COc1ccc(CC3SC(=O)NC3=O)cc1)O2` (configuration not stated) [Troglitazone] (45.2949 µM) is 0.591; for `CN1CCCCC1CCN1c2ccccc2Sc2ccc([S+](C)[O-])cc21` (configuration not stated) [Mesoridazine besylate] (51.7354 µM) it is 0.476.
The figure for `O=C(O)c1cc(-c2ccc(F)cc2F)ccc1O` [Diflunisal] (79.9349 µM) is 0.512; for `Nc1ccn([C@@H]2O[C@H](CO)[C@@H](O)C2(F)F)c(=O)n1` [Gemcitabine HCl] (75.9871 µM) it is 0.49; for `CCN(CC)CCNC(=O)c1cc(Cl)c(N)cc1OC` [Metoclopramide HCl] (66.7104 µM) it is 0.493.
With `CC(C)NCC(O)c1ccc(O)c(O)c1` (racemic) [Isoproterenol HCl (rac)] (94.6687 µM), the “fraction of cells in G1 phase” value was determined as 0.447.
The figure for `C[C@]12CCC(=O)C=C1CC[C@@H]1[C@@H]2[C@@H](O)C[C@@]2(C)[C@H]1CC[C@]2(O)C(=O)CO` [Hydrocortisone] (55.1769 µM) is 0.483.
The figure for `COc1ccc(/C=C/C(=O)Nc2ccccc2C(=O)O)cc1OC` [Tranilast] (61.0986 µM) is 0.546; for `CC(=O)Oc1ccc(C(c2ccc(OC(C)=O)cc2)c2ccccn2)cc1` [Bisacodyl] (55.3402 µM) it is 0.499.
Turning to `CS(=O)(=O)Nc1ccc([N+](=O)[O-])cc1Oc1ccccc1` [Nimesulide] (64.8687 µM), the “fraction of cells in G1 phase” value was 0.58.
